# Experimental data: PubChem BioAssay AID652015 (National Center for Advancing Translational Sciences (NCATS), 2013)
# Records with an inconclusive call do not appear. Activity calls are given as the source filed them. Calls follow the shape of the dose curve; as a rule, active = well fitted inhibition curve with a large enough effect; inconclusive = small, poorly fitted or top-dose-only effect; inactive = no such curve, though single readings can be large or run the other way.
# Biological target: Coelenterazine h 2-monooxygenase (Renilla reniformis) (UniProt P27652)
# Sequence (P27652 whole entry, looked up): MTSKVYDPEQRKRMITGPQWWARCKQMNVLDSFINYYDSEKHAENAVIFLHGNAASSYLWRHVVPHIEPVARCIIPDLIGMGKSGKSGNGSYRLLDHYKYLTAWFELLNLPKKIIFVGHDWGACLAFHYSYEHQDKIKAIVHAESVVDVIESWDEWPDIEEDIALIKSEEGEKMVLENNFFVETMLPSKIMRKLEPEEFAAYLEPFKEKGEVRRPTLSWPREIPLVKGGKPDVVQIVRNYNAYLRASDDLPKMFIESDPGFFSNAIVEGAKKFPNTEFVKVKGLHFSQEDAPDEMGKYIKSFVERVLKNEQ
# Test: qHTS Assay for Inhibitors of Sea Pansy Luciferase from the GSK Published Protein Kinase Inhibitor Set
# Conditions: purified Renilla luciferase, luminescence; series mostly up to 57.5 µM; activity change, negative = inhibition: at the top concentration
# Procedure, shortened: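 qHTS (roughly 60 uM down to 300 pM) against 1 nM Renilla luciferase, substrate coelenterazine h 5 uM, Tris acetate pH 7.5 buffer with NaCl, Tween-20 and BSA. Luminescence measured after an average 2 min incubation.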
# Potency is read from the fitted curve at half-maximal effect.
Structure (SMILES),"activity change, negative = inhibition",Potency
CN1CCC(n2cnc(-c3ccc(F)cc3)c2-c2ccnc(N)n2)CC1,12.6% (inactive),–
O=C(OC1CNC(C#Cc2cc3ncnc(Nc4ccc5c(cnn5Cc5ccccc5)c4)c3s2)C1)N1CCOCC1 (centres undefined),22.5% (inactive),–
Cn1c(-c2nonc2N)nc2cnccc21,13% (inactive),–
Fc1ccc(-c2ncn(C3CCNCC3)c2-c2ccnc(Oc3ccc4c(c3)OCO4)n2)cc1,13.2% (inactive),–
c1ccc(Nc2ncc(-c3ccccc3)o2)cc1,5.69% (inactive),–
CN(C)CCCn1c(-c2nonc2N)nc2cnccc21,11.9% (inactive),–
COc1cc(C=NNc2ncnc3c2cnn3C(C)C)ccc1O,5.48% (inactive),–
c1cnn2ncc(-c3ccnc(NCCCN4CCOCC4)n3)c2c1,20.5% (inactive),–
CCC(=O)Nc1ccc(C)c(-c2ccc(C(=O)NCC3CC3)cc2)c1,8.23% (inactive),–
COc1cc(C=NNc2ncnc3c2cnn3-c2ccccc2)ccc1O,34.5% (inactive),–
CCn1c(-c2nonc2N)nc2cncc(C(=O)NCCNC)c21,39.8% (inactive),–
COc1cc(C)c(N(C)C(=O)CN(C)C)cc1Nc1nc(Nc2cccc(F)c2C(N)=O)c2cc[nH]c2n1,56.2% (inactive),–
CC1=C(C(=O)Nc2ccc3[nH]ncc3c2)C(c2ccc3ccccc3c2)CC(=O)N1 (centres undefined),32.4% (inactive),–
CN1CCC(n2cnc(-c3ccc(F)cc3)c2-c2ccnc(NCCO)n2)CC1,36.2% (inactive),–
Cc1ccc2c(-c3ccnc(Nc4ccc5c(c4)OCCO5)n3)c(-c3ccc(C(F)(F)F)cc3)nn2n1,13.6% (inactive),–
CN1CCC(n2cnc(-c3ccc(F)cc3)c2-c2ccnc(Nc3ccccc3)n2)CC1,23.2% (inactive),–
Cc1ccc(C(=O)NC2CCCCC2)cc1-c1ccc(C(=O)NCC2CC2)cc1,8.65% (inactive),–
Cc1ccc(Nc2ccnc(Nc3cccc(C(N)=O)c3)n2)cc1O,2.39% (inactive),–
Cc1cc(O)cc(C)c1C=Cc1cncc(C(=O)N(C)C)c1,3.41% (inactive),–
Cc1ccc2c(-c3ccnc(Nc4cccc(C(F)(F)F)c4)n3)c(-c3ccccc3)nn2n1,9.89% (inactive),–

Structure (SMILES),"activity change, negative = inhibition",Potency
FC(F)(F)c1cccc(-c2nn3ncccc3c2-c2ccnc(Nc3ccc4c(c3)OCCO4)n2)c1,48.6% (inactive),–
COc1ccccc1C1=C(Nc2ccccc2)C(=O)NC1=O,38.9% (inactive),–
O=C(Nc1n[nH]c2cc(-c3cc(F)ccc3F)ccc12)C1CC1,12.6% (inactive),–
N#Cc1ccc(Oc2nccc(-c3c(-c4ccc(F)cc4)ncn3C3CCNCC3)n2)cc1,8.41% (inactive),–
CCn1c(-c2nonc2N)nc2ccccc21,19.1% (inactive),–
NC(=O)c1ccc(-c2nc(-c3ccc4c(c3)OCO4)c(-c3ccccn3)[nH]2)cc1,0.676% (inactive),–
COc1ccccc1-c1cc(C=C2C(=O)Nc3ncc(Br)cc32)cc(Br)c1O,–,8.19 µM (active)
N#Cc1c(NC(=O)CN2CCOCC2)sc2c1CCCC2,10.2% (inactive),–
CN1CCN(CCCNc2nc3ccc(Oc4ccc(NC(=O)Nc5cc(C(F)(F)F)ccc5F)cc4)cc3[nH]2)CC1,–,23.1 µM (active)
COC(=O)Nc1nc2ccc(Sc3ccc(NC(=O)Nc4cc(C(F)(F)F)ccc4F)cc3)cc2[nH]1,74.4% (inactive),–
COc1ccc(-c2ccncc2)cc1C(N)=O,45.5% (inactive),–
COC(=O)Nc1nc2ccc(Oc3ccc(NC(=O)Nc4cccc(Br)c4)cc3)cc2[nH]1,0.676% (inactive),–
CCOc1ccc2c(-c3ccnc(Nc4cc(OC)cc(C(F)(F)F)c4)n3)cnn2n1,39.9% (inactive),–
COc1cc(Nc2ncc(-c3ccccc3)o2)cc(OC)c1OC,24.1% (inactive),–
CCn1c(-c2nonc2N)nc2c(C#CC(C)(C)O)nc(CN3CCCC3)cc21,21.5% (inactive),–
COc1cccc(-n2cnc3c(NN=Cc4ccncc4)ncnc32)c1,18.6% (inactive),–
NC(=O)c1cc(-c2ccncc2)cc(-c2ccccc2)c1N,36.8% (inactive),–
COc1cc(Nc2nccc(-c3cnn4ncccc34)n2)cc(OC)c1,3.31% (inactive),–
COc1cc2ncnc(Nc3ccc(C)c(O)c3)c2cc1OC,28.5% (inactive),–
